What all share (assay): DAPPL (digital affinity profiling via proximity ligation, sequencing); 10 mM Tris-HCl pH 7.5, 50 mM NaCl, 1 mM DTT, 4% glycerol, room temperature, 30 min; GST-TFs on glutathione beads, 16-mer random dsDNA library, 0.1% formaldehyde crosslink after washing; high values mean tight binding
Common to all, as to details: protein: recombinant; tags: N-terminal GST; dsDNA, one strand shown

In one assay the target is T1, FLI1 (Homo sapiens, UniProt Q01543 1-452).
T1 sequence: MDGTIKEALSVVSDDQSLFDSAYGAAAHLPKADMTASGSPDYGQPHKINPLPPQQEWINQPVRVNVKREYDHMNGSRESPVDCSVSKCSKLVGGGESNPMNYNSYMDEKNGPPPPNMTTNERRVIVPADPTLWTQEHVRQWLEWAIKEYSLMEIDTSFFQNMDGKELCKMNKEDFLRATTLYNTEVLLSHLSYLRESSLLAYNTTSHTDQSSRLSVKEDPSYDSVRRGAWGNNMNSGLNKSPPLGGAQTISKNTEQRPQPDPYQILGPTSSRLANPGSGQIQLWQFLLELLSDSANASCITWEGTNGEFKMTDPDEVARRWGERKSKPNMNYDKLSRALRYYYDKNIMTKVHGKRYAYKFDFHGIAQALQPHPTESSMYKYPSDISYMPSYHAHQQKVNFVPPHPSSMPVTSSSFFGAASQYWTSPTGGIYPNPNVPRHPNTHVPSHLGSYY
In short, it runs like this: (§1)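 Beads coated with glutathione captured GST-fused human transcription factors that had been expressed in yeast, and the factors were then given DNA barcodes and pooled with a tag-only sample. The pools were incubated with 200 nmole of a random double-stranded 16-mer DNA library in Tris/NaCl/DTT/glycerol buffer for 30 min at room temperature, washed, crosslinked with 0.1% formaldehyde and proximity-ligated with BsaI/T4 ligase at 37 °C for 1 h. PCR amplification and Illumina NextSeq500 sequencing came last. Binding signal is each hexamer's read frequency for a factor divided by its frequency for the tag-only sample.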

For the next assay, the target named is T2, ELK1 (Homo sapiens, UniProt P19419 1-428).
T2 sequence: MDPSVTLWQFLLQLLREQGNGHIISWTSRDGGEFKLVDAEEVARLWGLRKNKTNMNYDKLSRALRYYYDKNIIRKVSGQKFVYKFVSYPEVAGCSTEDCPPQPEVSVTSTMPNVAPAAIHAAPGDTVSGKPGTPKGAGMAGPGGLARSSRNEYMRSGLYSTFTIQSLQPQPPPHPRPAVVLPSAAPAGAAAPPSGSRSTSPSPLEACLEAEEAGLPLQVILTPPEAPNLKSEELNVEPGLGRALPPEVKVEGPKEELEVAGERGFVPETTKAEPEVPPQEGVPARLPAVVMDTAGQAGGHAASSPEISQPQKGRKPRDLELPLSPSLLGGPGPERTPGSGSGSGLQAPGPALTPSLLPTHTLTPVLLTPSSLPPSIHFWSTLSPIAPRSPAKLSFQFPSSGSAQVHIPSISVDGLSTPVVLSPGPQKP
In a few lines: as §1

In the next assay the target is T3, GABPA (Homo sapiens, UniProt Q06546 1-454).
T3 sequence: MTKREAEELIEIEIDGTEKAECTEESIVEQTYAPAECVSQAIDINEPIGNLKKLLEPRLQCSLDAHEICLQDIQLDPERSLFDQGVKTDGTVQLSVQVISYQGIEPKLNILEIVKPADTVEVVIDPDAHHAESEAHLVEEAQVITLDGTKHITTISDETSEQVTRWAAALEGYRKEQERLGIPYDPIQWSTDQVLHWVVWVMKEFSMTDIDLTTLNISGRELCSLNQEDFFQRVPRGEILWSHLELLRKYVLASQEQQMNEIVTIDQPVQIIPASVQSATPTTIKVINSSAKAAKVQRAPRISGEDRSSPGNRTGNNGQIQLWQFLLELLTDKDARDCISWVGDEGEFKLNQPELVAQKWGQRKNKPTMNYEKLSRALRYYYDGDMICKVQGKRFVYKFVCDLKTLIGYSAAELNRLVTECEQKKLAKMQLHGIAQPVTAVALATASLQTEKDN
In short, it runs like this:
as §1

Another assay concerns the target T4, ERG (Homo sapiens, UniProt P11308 1-479).
T4 sequence: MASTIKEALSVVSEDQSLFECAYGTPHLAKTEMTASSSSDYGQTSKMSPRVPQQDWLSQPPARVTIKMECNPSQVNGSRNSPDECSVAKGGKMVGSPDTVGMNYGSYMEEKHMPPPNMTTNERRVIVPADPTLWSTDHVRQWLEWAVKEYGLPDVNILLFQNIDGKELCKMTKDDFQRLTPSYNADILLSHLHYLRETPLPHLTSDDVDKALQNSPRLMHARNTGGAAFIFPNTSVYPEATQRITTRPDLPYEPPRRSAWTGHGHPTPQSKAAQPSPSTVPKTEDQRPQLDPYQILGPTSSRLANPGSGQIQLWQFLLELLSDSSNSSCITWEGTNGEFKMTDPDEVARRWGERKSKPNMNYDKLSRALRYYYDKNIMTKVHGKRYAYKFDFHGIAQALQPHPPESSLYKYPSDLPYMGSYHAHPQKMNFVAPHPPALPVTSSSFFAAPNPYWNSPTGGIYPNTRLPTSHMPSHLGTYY
In a few lines: as §1

The target of the next assay is ELF1 (Homo sapiens, UniProt P32519 1-619). In a few lines:
as §1

In a further assay the target is T5, EHF (Homo sapiens, UniProt Q9NZC4 1-300).
T5 sequence: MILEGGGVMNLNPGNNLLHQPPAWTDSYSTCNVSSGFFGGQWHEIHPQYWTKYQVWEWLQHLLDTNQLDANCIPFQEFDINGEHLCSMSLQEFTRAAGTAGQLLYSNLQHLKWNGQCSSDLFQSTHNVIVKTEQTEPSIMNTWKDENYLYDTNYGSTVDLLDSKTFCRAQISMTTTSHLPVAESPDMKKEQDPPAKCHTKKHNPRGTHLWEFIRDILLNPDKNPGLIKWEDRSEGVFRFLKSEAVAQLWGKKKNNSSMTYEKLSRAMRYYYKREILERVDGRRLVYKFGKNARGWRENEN
In short, it runs like this: as §1

A further assay deals with T6, ELK3 (Homo sapiens, UniProt P41970 1-407).
T6 sequence: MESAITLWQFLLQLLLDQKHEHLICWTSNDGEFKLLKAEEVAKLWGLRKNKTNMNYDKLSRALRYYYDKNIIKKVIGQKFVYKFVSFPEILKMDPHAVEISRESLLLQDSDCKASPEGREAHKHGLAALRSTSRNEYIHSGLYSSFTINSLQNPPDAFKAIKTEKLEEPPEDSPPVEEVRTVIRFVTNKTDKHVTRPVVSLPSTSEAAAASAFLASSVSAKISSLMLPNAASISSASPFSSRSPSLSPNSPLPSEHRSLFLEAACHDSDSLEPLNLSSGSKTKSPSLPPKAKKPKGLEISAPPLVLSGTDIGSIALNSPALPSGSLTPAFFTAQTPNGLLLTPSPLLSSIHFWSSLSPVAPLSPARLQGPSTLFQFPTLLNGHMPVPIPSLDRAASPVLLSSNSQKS
In a few lines: as §1

The next assay addresses T7, FEV (Homo sapiens, UniProt Q99581 1-238).
T7 sequence: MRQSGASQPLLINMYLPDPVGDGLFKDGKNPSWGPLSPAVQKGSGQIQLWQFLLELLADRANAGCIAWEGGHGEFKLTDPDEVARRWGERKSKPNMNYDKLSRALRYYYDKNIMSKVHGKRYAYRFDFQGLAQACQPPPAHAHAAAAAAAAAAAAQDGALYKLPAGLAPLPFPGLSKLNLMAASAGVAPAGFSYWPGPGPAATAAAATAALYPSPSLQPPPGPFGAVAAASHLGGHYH
In a few lines:
as §1

The next assay deals with ETV5 (Homo sapiens, UniProt P41161 1-510). In a few lines: as §1
Another assay concerns the target T8, SPIC (Homo sapiens, UniProt Q8N5J4 1-248).
T8 sequence: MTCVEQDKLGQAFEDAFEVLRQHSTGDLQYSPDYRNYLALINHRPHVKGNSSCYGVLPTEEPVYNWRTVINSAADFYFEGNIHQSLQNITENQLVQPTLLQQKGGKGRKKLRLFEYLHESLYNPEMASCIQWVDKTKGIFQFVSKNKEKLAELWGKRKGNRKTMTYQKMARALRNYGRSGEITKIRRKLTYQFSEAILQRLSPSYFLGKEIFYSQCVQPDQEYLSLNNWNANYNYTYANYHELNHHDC
In short, it runs like this: as §1

The target in a further assay is ELF4 (Homo sapiens, UniProt Q99607 1-663). In short, it runs like this:
as §1

Another assay has as its target T9, ELK4 (Homo sapiens, UniProt P28324-2 1-405).
T9 sequence: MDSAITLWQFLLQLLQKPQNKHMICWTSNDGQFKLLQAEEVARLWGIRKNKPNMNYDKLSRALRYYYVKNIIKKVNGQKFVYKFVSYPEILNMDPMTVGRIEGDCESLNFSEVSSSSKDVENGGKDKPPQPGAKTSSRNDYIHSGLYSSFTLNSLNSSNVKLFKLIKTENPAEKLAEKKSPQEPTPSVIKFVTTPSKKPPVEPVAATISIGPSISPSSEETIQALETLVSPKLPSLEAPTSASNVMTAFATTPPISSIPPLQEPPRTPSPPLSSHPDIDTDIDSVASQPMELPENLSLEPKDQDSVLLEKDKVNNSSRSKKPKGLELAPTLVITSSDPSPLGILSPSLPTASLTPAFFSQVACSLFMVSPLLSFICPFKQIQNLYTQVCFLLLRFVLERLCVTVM
In short, it runs like this:
as §1

Another assay concerns the target T10, ETV2 (Homo sapiens, UniProt O00321 1-342).
T10 sequence: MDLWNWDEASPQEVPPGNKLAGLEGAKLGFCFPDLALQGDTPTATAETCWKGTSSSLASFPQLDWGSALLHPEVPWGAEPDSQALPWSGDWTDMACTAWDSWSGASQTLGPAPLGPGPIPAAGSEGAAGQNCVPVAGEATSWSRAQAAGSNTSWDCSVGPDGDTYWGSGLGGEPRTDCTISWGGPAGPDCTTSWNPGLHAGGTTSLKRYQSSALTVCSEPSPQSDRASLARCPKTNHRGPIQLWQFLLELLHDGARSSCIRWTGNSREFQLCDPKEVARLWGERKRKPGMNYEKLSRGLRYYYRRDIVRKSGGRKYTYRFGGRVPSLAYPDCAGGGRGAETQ
In a few lines:
as §1

A further assay has as its target T11, ELF3 (Homo sapiens, UniProt P78545 1-371).
T11 sequence: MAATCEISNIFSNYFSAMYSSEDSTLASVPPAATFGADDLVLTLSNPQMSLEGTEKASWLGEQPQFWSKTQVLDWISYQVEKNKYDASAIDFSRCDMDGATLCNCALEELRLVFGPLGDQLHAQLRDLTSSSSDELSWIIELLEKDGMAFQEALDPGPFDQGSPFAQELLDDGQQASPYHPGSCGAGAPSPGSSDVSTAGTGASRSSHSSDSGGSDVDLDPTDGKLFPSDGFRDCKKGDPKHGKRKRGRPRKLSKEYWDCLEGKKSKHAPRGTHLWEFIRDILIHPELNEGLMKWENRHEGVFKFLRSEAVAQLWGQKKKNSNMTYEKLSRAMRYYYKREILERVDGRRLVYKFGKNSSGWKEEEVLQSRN
In short, it runs like this:
as §1

A further assay has as its target ETV1 (Homo sapiens, UniProt P50549 1-477). In a few lines: as §1
Another assay addresses SPIB (Homo sapiens, UniProt Q01892 1-262). In short, it runs like this:
as §1

The next assay deals with SPI1 (Homo sapiens, UniProt P17947 1-270). In short, it runs like this:
as §1

Chain of ELF1 (P32519 whole entry): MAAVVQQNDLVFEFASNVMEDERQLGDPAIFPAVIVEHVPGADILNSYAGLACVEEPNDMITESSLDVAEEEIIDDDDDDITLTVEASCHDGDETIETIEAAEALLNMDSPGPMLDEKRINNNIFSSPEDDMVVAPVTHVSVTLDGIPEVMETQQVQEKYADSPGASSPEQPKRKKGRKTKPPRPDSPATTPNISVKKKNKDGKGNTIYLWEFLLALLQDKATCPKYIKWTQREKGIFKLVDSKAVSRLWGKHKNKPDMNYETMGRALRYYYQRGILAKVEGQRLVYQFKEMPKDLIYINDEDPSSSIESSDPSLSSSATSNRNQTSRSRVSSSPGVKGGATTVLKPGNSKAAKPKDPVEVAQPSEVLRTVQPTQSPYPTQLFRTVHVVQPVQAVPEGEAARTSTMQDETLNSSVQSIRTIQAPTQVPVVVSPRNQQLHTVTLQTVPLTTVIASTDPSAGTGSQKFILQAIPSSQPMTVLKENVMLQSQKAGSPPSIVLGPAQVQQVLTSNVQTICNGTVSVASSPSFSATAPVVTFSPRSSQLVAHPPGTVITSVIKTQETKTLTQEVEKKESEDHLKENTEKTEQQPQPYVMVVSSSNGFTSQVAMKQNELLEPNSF
Chain of ELF4 (Q99607 whole entry): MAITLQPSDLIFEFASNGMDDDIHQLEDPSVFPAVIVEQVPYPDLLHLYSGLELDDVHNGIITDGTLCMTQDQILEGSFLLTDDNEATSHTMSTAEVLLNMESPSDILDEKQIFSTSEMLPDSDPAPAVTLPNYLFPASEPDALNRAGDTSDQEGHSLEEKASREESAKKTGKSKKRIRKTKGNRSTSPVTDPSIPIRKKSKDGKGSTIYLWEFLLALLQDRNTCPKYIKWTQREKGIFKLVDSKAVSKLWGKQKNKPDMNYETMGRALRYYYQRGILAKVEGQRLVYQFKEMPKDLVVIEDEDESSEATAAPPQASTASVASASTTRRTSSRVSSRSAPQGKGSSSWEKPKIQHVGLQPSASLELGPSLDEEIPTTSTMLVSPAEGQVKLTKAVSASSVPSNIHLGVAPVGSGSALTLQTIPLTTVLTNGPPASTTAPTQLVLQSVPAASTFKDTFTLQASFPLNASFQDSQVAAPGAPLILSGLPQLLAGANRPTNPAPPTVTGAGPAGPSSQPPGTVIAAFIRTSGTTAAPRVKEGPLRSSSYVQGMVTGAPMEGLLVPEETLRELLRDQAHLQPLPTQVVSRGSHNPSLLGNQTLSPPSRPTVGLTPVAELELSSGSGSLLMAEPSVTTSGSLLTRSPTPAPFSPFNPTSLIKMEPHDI
Chain of ETV5 (P41161 whole entry): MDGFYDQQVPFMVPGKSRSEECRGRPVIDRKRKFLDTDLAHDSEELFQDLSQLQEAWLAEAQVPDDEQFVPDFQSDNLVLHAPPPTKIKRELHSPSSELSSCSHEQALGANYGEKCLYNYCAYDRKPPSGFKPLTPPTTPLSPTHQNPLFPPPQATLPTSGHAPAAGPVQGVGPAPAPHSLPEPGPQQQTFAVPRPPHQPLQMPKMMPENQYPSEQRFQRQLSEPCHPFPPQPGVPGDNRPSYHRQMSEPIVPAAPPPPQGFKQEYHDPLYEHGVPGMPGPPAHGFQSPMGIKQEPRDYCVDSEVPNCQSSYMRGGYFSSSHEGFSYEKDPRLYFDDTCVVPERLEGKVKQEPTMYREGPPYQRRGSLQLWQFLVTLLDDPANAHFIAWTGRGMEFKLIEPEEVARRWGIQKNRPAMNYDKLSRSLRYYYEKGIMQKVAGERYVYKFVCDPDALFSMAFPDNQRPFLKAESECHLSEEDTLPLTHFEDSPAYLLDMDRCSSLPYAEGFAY
Chain of ETV1 (P50549 whole entry): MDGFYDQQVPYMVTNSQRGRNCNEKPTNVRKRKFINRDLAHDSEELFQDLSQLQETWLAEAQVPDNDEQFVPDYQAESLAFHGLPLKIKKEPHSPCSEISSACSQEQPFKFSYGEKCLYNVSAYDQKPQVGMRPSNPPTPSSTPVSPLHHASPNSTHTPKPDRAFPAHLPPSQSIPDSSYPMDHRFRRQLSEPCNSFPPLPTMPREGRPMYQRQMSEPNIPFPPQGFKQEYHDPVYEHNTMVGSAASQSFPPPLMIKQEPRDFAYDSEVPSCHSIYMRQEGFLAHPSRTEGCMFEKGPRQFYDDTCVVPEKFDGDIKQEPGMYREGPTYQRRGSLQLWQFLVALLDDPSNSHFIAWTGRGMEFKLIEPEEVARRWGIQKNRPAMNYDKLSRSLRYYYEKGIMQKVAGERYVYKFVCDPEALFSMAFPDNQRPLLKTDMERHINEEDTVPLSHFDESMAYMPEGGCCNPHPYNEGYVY
Chain of SPIB (Q01892 whole entry): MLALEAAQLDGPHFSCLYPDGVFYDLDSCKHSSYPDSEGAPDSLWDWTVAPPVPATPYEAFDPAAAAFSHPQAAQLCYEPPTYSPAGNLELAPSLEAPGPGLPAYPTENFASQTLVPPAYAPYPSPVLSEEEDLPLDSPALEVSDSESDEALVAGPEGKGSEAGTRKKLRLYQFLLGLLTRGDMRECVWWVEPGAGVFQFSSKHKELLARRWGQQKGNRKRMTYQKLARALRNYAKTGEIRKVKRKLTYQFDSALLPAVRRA

As for CTACAG, the binding signal with FLI1 is 1.17 fold enrichment (6-mer frequency, TF over GST control); with ELK1, 1.01 fold enrichment (6-mer frequency, TF over GST control); with GABPA, 1.16 fold enrichment (6-mer frequency, TF over GST control); with ERG, 1.03 fold enrichment (6-mer frequency, TF over GST control); with ELF1 it was 1.08 fold enrichment (6-mer frequency, TF over GST control); with EHF, 1.05 fold enrichment (6-mer frequency, TF over GST control). The binding signal with ELK3 was 1.08 fold enrichment (6-mer frequency, TF over GST control); with FEV, 1.04 fold enrichment (6-mer frequency, TF over GST control); with ETV5 it was 1.07 fold enrichment (6-mer frequency, TF over GST control); in the assay with SPIC, 1.04 fold enrichment (6-mer frequency, TF over GST control); with ELF4, 1.02 fold enrichment (6-mer frequency, TF over GST control); with ELK4, 1.07 fold enrichment (6-mer frequency, TF over GST control). Besides, the binding signal was 1.02 fold enrichment (6-mer frequency, TF over GST control) with ETV2; 1 fold enrichment (6-mer frequency, TF over GST control) in the assay with ELF3; 1.06 fold enrichment (6-mer frequency, TF over GST control) with ETV1.

Take GGCCCT: the binding signal with FLI1 is 1.09 fold enrichment (6-mer frequency, TF over GST control); with ELK1, 1.08 fold enrichment (6-mer frequency, TF over GST control); in the assay with GABPA it was 1.11 fold enrichment (6-mer frequency, TF over GST control); with ERG, 1.1 fold enrichment (6-mer frequency, TF over GST control); in the assay with ELF1, 1 fold enrichment (6-mer frequency, TF over GST control); with SPIB it was 1.15 fold enrichment (6-mer frequency, TF over GST control). Also, the binding signal in the assay with ETV5 is 1.04 fold enrichment (6-mer frequency, TF over GST control); with SPIC, 1.11 fold enrichment (6-mer frequency, TF over GST control); with ELF4 it was 1.06 fold enrichment (6-mer frequency, TF over GST control); with ELK4, 1.06 fold enrichment (6-mer frequency, TF over GST control); with ETV2, 1.14 fold enrichment (6-mer frequency, TF over GST control); with ELF3, 1.11 fold enrichment (6-mer frequency, TF over GST control).

As to TGTCTG, the binding signal with FLI1 is 1 fold enrichment (6-mer frequency, TF over GST control); with ELK1 it was 1.1 fold enrichment (6-mer frequency, TF over GST control); in the assay with GABPA, 1.11 fold enrichment (6-mer frequency, TF over GST control); with ERG it was 1.05 fold enrichment (6-mer frequency, TF over GST control); with ELF1, 1.06 fold enrichment (6-mer frequency, TF over GST control); with SPI1 it was 1.17 fold enrichment (6-mer frequency, TF over GST control). The binding signal is 1.16 fold enrichment (6-mer frequency, TF over GST control) with SPIB; 1.15 fold enrichment (6-mer frequency, TF over GST control) with FEV; 1.09 fold enrichment (6-mer frequency, TF over GST control) in the assay with ETV5; 1.33 fold enrichment (6-mer frequency, TF over GST control) with SPIC; 1.04 fold enrichment (6-mer frequency, TF over GST control) with ELF4; 1.02 fold enrichment (6-mer frequency, TF over GST control) with ELK4. Also, the binding signal is 1.21 fold enrichment (6-mer frequency, TF over GST control) with ETV2; 1.21 fold enrichment (6-mer frequency, TF over GST control) in the assay with ELF3; 1.04 fold enrichment (6-mer frequency, TF over GST control) with ETV1.

The values above are taken from publication PMC7862700, “An all-to-all approach to the identification of sequence-specific readers for epigenetic DNA modifications on cytosine”.
